Data reported in PubChem BioAssay (NCATS).
Where “and” joins values, the source holds several entries; their conditions need not be identical. Equal entries are not always repeated. Records with an inconclusive call do not appear. Calls of active or inactive are those of the source. Calls come from the whole dose curve; as a rule, active = well fitted inhibition curve with a large enough effect; inconclusive = small, poorly fitted or top-dose-only effect; inactive = flat fitted curve, though single readings scatter.

Test: P-glycoprotein substrates identified in KB-8-5-11 adenocarcinoma cell line, qHTS therapeutic library screen (AID 1346987); note: nearly all actives have a fitted effect of over 65% in size
Details: KB-8-5-11 (P-gp overexpressing) viability, CellTiter-Glo, 72 h; series mostly up to 44.5 µM; activity change, negative = cytotoxicity: at the top concentration
Summary of the method: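 KB-8-5-11: colchicine-selected sub-line of KB-3-1 over-expressing P-gp; assay medium lacked colchicine. 72 h drug exposure at 37 degree C, CellTiter-Glo.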
% is set by controls: 0 for no effect and ±100 for the full control effect; potency is the fitted concentration of half-maximal effect.

SMILES | Potency | activity change, negative = cytotoxicity | outcome
CCCCNc1ncc2c(-c3ccc(S(=O)(=O)N4CCOCC4)cc3)nn(C3CCC(O)CC3)c2n1 (centres undefined) | 7.31 µM (active) |  | 
C/C=C(\C)[C@@H]1C(C)=C[C@@H]2[C@H]([C@@H]1/C=C/C=C/C(=O)O)[C@@H](C)CC[C@@H]2O | 11.4 µM (active) |  | 
OC1CCC(Nc2nc(-c3ccccc3)nc3[nH]ccc23)CC1 (centres undefined) |  | -10.1% (inactive) | 
C=C(C)[C@@H]1CC[C@]2(C(=O)O)CC[C@]3(C(=O)O)[C@H](CCC4[C@@]5(C)CCC(=O)C(C)(C)C5CC[C@]43C)C12 (some centres undefined) |  | -14.5% [at 17.3 µM] (inactive) | 
O=C(NCCCNC(=O)c1ccc[nH]c1=O)c1cc(-c2ccccc2)on1 |  | -19.4% (inactive) | 
Cn1ncnc1[C@H]1c2n[nH]c(=O)c3cc(F)cc(c23)N[C@@H]1c1ccc(F)cc1 |  | -15.9% [at 17.3 µM] (inactive) | 
CCC(C)[C@H]1O[C@]2(C=C[C@@H]1C)C[C@@H]1C[C@@H](C/C=C(\C)[C@@H](O[C@H]3C[C@H](OC)[C@@H](O[C@H]4C[C@H](OC)[C@H](NC(C)=O)[C@H](C)O4)[C@H](C)O3)[C@@H](C)/C=C/C=C3\CO[C@@H]4[C@H](O)C(C)=C[C@@H](C(=O)O1)[C@]34O)O2 (some centres undefined) | 5.17 µM (active) and 18.4 µM (active) |  | 
CCCCCCCCCCCCCCCCCC(=O)[O][Al] |  | -2.19% (inactive) | 
CC(C)n1cnc2c(-c3cnc(N)nc3)nc(N3CCOCC3)nc21 | 0.709 µM (active) |  | 
CCc1ccccc1OC[C@@H](O)CN[C@H]1CCCc2ccccc21 | 20.6 µM (active) |  | 
CC[C@H](C)/C=C(C)/C=C/C1=CC2=C(Cl)C(=O)[C@](C)(O)[C@H](OC(C)=O)[C@H]2CO1 |  | -8.29% (inactive) | 
O=C(Nc1cccc(C(F)(F)F)c1)Nc1ccc(Br)cc1-c1nn[nH]n1 |  | -10.6% (inactive) | 
O=C(NNc1nc2cc(F)ccc2n2cccc12)c1cnccn1 | 2.31 µM (active) |  | 
C=C1C(=O)O[C@@H]2[C@H]3C(C)=CC(=O)C3=C(C)CC[C@@H]12 | 14.6 µM (active) |  | 
CC#CC(=O)Nc1ccc2ncnc(Nc3cccc(Br)c3)c2c1 | 11.6 µM (active) |  | 
N#Cc1cc(-c2ccnc(Nc3ccc(N4CCOCC4)cc3)n2)ccc1OC1CCOCC1 | 16.4 µM (active) |  | 
C/C=C/C1=CC2=C(CO1)C(=O)C(C)(OC(=O)c1c(C)cc(O)cc1OC)C(O)C2 (centres undefined) |  |  | inactive
CCN1CCN(Cc2ccc(NC(=O)c3ccc(C)c(Oc4ccnc5[nH]ccc45)c3)cc2C(F)(F)F)CC1 | 10.1 µM (active) |  | 
c1cc(-c2cnn3cc(-c4ccc(N5CCNCC5)cc4)cnc23)c2cccnc2c1 | 5.17 µM (active) |  | 
CC(C)(C)c1ccc(C(=O)Nc2cn3cc(-n4ccnc4)ccc3n2)cc1 |  | -2.11% (inactive) | 

SMILES | Potency | activity change, negative = cytotoxicity | outcome
COc1cccc(-c2cc(F)ccc2C2Cc3nc(N)nc(C)c3C(=O)N2)n1 (centres undefined) | 0.0259 µM (active) |  | 
COc1cc([C@@H]2c3cc4c(cc3C(O[C@@H]3O[C@@H]5COC(c6cccs6)O[C@H]5[C@H](O)[C@H]3O)C3COC(=O)[C@@H]32)OCO4)cc(OC)c1O (some centres undefined) |  | -19% (inactive) | 
COc1c2c(nc3occc13)C(CC=C(C)C)(OC)C(O)CC2 (centres undefined) |  | -23% (inactive) | 
CNCCN1CCC(c2cc(CN(C)C(=O)c3cccc(Oc4ccccc4)c3)ccn2)CC1 |  |  | inactive [at 17.3 µM]
CC(C)c1cccc(C(C)C)c1NC(=O)Nc1ccc(Sc2ccc([N+](=O)[O-])cc2)cc1 | 5.8 µM (active) |  | 
O=C(Nc1ncc([N+](=O)[O-])s1)c1ccccc1O | 5.8 µM (active) |  | 
O=C(NCCN1CCOCC1)c1cc2c(Oc3ccc(NC(=O)C4(C(=O)Nc5ccc(F)cc5)CC4)cc3)ccnc2[nH]1 |  | -5.72% (inactive) | 
CCOC(=O)Cc1cccc(-c2cc(CCCCCCc3ccc(O[C@H]4O[C@H](COC(C)=O)[C@@H](OC(C)=O)[C@H](OC(C)=O)[C@@H]4OC(C)=O)c(-c4cccc(CC(=O)OCC)c4)c3)ccc2O[C@H]2O[C@H](COC(C)=O)[C@@H](OC(C)=O)[C@H](OC(C)=O)[C@@H]2OC(C)=O)c1 |  | 1.83% (inactive) | 
O=S(=O)(NCc1cccc2ccccc12)c1cc(Cl)c(Oc2cccc(N3CCNCC3)c2)s1 | 16.4 µM (active) |  | 
CC1=C2C[C@@]3(C)C(CCC[C@@H]3C)C(O)C2OC1=O (some centres undefined) |  |  | inactive
COc1cc2c(cc1OC)CN(C(=O)/C=C/c1c(-c3ccccc3)n(C)c3ncccc13)CC2 | 20.6 µM (active) |  | 
O=C(NCCN1CCN(c2cccc3ccc(O)cc23)CC1)c1ccc(F)cc1 |  | -20.3% (inactive) | 
COc1cc(OC)c2c(=O)[nH]c(-c3cc(C)c(OCCO)c(C)c3)nc2c1 |  | -10.4% (inactive) | 
COc1ccc(OC)c(-c2ccc(NC(=O)c3ccncc3F)cc2)c1 |  | -9.21% (inactive) | 
CC1=C(C(=O)OC2CCCCC2)C(c2ccc([N+](=O)[O-])cc2)C2=C(CC(C)(C)CC2=O)N1 (centres undefined) |  |  | inactive
Nc1c(CC(=O)O)cccc1C(=O)c1ccccc1 | inactive |  | 
CC(=O)OC(C)(C)/C=C/C(=O)C(C)(O)C1C(O)CC2(C)C3CC=C(C(C)(C)C(=O)O)C(CC(=O)O)C3(C)C(=O)CC12C (centres undefined) |  | -17.2% [at 17.3 µM] (inactive) | 
NCCC(=O)[N-][C@@H](Cc1cnc[nH]1)C(=O)O.[Zn] |  | 10.5% (inactive) | 
CC(=O)OC1CC2(C)C(CCC(C)C23Cc2c(O)cc(CO)c(C=O)c2O3)C(C)(C)C1O (centres undefined) |  | -15.3% [at 17.3 µM] (inactive) | 
